Values joined by “and” are separate entries in the source; they are usually repeats but may differ in a detail not shown here. Equal entries are not always repeated. Active and inactive are the calls of the source. Unless noted, how the calls were made is not given here.

A short description of experiment [1]: compounds binding Alexa647 anti-His antibody – biochemical, small-molecule microarray, 635 nm fluorescence, artefact control for SMM control protein annotation, primary screen (AID 1128).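 Further: score merges feature fluorescence with signal-to-noise for each printed compound spot.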 The note with it: higher = more signal.
Experiment [2] has as its system Human papillomavirus type 1a E7 protein (residues 1-88). In words: HPV1a E7 small-molecule binders, primary screen, biochemical, small-molecule microarray, residues 1-88, 635 nm (AID 1129). The note with it: small-molecule microarray binding, fluorescence 635 nm; higher = more signal.
Experiment [3] has as its target Focal adhesion kinase 1 (Homo sapiens) (UniProt Q05397). Kind of experiment: PTK2 protein binding on printed compound slides – biochemical, small-molecule microarray, 635/667 nm fluorescence, BSA, DTT, primary screen (AID 1130).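 Further: composite of spot emission at 667 nm and signal to noise over triplicate slides.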 The note with it: 635 nm fluorescence, higher = more signal.
The test system of experiment [4] is Fibrinogen (Alexa647-labelled). Kind of experiment: Alexa647-fibrinogen binding to printed small molecules – biochemical, small-molecule microarray, 635/667 nm fluorescence, artefact control for SMM control-protein annotation, profiling panel (AID 1131).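 Further: z-score merges 667 nm fluorescence with per-spot signal-to-noise over triplicate slides.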 The note with it: fibrinogen-A647 binding fluorescence, higher = more signal.
Experiment [5] addresses Follistatin (Homo sapiens) (UniProt P19883). In words: FST protein binding to printed compounds – biochemical, small-molecule microarray, 635/667 nm fluorescence, primary screen (AID 1132). The note with it: 635 nm fluorescence, higher = more signal.
For experiment [6], the target named is Fibroblast growth factor 2 (Homo sapiens) (UniProt P09038). In words: basic fibroblast growth factor binding to printed compounds – biochemical, small-molecule microarray, 635/667 nm fluorescence, primary screen (AID 1133). To be noted: FGF2, fluorescence 635/667, higher = more signal.
Fibroblast growth factor 2 (Homo sapiens), sequence (P09038 whole entry, looked up): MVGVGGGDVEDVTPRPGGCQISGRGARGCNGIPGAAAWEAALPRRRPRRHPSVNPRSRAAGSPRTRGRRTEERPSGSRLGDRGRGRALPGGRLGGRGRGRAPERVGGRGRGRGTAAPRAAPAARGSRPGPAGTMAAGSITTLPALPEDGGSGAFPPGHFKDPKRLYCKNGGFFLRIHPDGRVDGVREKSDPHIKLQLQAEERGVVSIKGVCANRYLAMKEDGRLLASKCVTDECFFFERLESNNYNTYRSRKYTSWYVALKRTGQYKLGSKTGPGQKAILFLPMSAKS
Experiment [7] is described as follows: JC-1 mitochondrial potential readout, lung cancer cells – cell-based, A549, JC-1 fluorescence, basal, 24 h, 100 nL, profiling panel (AID 1138).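 Further: A549 lung adenocarcinoma cells under basal conditions with no added stimulus; test concentration not given here.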 The note with it: higher = more signal.
Experiment [8] deals with Lefty1. Kind of experiment: Lefty1 protein binding to printed compounds – biochemical, small-molecule microarray, 635/667 nm fluorescence, primary screen (AID 1139). The note with it: fluorescence 635/667, higher = more signal.
The test system of experiment [9] is wheat germ agglutinin (Triticum aestivum), Alexa647-labelled. In words: Alexa647-WGA lectin binding to printed small molecules – biochemical, small-molecule microarray, 635/667 nm fluorescence, artefact control for SMM control-protein annotation, profiling panel (AID 1140).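 Further: score merges 667 nm feature emission with signal to noise over triplicate slides.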 The note with it: WGA-A647 binding, 635 nm fluorescence, higher = more signal.
The target in experiment [10] is Luciferin 4-monooxygenase (Photinus pyralis) (UniProt P08659). Kind of experiment: inhibition of purified Photinus pyralis luciferase – biochemical, luminescence, purified enzyme, 2006 set, primary screen (AID 1141).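 Further: cell-free assay with purified firefly luciferase at 100 ng per well in PBS; test concentration not given here.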 To be noted: purified firefly luciferase, SteadyGlo luminescence, 30 min; higher = more signal, called active from +8 up or from −8 down.
Luciferin 4-monooxygenase (Photinus pyralis), sequence (P08659 whole entry, looked up): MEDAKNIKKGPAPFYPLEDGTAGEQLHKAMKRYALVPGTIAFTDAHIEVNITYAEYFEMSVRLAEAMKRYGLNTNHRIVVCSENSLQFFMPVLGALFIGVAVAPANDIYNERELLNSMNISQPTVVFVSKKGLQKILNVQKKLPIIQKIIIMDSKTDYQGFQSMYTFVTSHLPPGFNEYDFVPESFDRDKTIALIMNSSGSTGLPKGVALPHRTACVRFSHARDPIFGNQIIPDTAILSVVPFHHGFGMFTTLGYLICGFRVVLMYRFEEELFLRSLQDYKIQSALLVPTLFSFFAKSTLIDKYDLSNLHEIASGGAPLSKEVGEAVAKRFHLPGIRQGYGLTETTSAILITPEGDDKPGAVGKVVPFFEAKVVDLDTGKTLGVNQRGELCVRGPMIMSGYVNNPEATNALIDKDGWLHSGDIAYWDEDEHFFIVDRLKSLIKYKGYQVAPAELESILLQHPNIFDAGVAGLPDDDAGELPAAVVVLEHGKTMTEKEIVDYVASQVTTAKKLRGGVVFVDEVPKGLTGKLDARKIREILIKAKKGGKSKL
For experiment [11], the system named is Wnt5a (protein binding on small-molecule microarray). Kind of experiment: small molecules binding Wnt5a protein – biophysical, small-molecule microarray, 635/667 nm fluorescence, primary screen (AID 1142).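 Further: fluorescence read at 667 nm with signal to noise per printed feature.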 The note with it: 635 nm fluorescence, higher = more signal.
Experiment [12] is described as follows: ATP-based viability of Huh7 replicon cells – cell-based, CellTiter-Glo luminescence, basal, 48 h, cytotoxicity control for HCV replication inhibitor project, primary screen (AID 1143).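 Further: Huh7 hepatoma cells carrying a hepatitis C replication reporter with no stimulus; test concentration not given here.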 To be noted: higher = more signal, called active from +8 up or from −8 down. On the technique in general: In antiviral work, replicon cells carry a viral genome segment that copies itself.

The nature of experiment [13]: Pseudomonas biofilm growth suppression – PAO1 strain, BacTiter-Glo luminescence, LB-PBS, primary screen (AID 1144). To be noted: P. aeruginosa PAO1 biofilm, 12 h, higher = more signal.
A short description of experiment [14]: basal CRE-LacZ reporter activity in PC12 – cell-based, unstimulated, primary screen (AID 1145). To be noted: no forskolin, luminescence, 4.5 h, higher = more signal, called active from +8 up or from −8 down.
Experiment [15] can be described thus: forskolin-driven CRE-LacZ activity in PC12 – cell-based, CRE-LacZ reporter, forskolin-stimulated, primary screen (AID 1146).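 Further: PC12 cells with 6xCRE LacZ reporter stimulated by forskolin 10 µM; beta-galactosidase reporter signal reflecting CREB driven transcription.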 To be noted: luminescence, 4.5 h, higher = more signal, called active from +8 up or from −8 down.
Experiment [16] concerns the target Streptavidin (Streptomyces avidinii) (UniProt P22629). In words: compounds binding control protein streptavidin – biophysical, small-molecule microarray, 635/667 nm fluorescence, artefact control for SMM compound annotation, primary screen (AID 1147).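 Further: signal reflects streptavidin binding to arrayed compounds as a control protein.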 To be noted: higher = more signal.
A short description of experiment [17]: probe aInhba binding on compound microarray – biochemical, small-molecule microarray, 635/667 nm fluorescence, primary screen (AID 1148).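 Further: score merges 667nm spot fluorescence with signal-to-noise for antibody binding to printed compounds.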 To be noted: higher = more signal.
For experiment [18], the target named is Torsin-1A (Homo sapiens) (UniProt O14656). Kind of experiment: TOR1A wild-type binding on microarray – cell lysate, small-molecule microarray, lysate, 635/667 nm, primary screen (AID 1149). The note with it: COS7 hTOR1A-WT lysate, 635 nm fluorescence, higher = more signal.
Torsin-1A (Homo sapiens), sequence (O14656 whole entry, looked up): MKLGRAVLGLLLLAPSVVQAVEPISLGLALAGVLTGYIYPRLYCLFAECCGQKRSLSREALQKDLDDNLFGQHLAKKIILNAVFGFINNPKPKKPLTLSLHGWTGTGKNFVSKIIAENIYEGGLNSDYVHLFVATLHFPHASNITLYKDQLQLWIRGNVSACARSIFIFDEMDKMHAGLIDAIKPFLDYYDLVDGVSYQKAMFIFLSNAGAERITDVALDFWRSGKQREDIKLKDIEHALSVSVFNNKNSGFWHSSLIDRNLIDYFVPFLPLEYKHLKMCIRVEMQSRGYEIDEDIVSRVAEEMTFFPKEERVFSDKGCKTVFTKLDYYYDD
Experiment [19] shares this target. Kind of experiment: torsin A mutant lysate binding on microarrays – cell lysate, small-molecule microarray, COS7 lysate, 635/667 nm fluorescence, primary screen (AID 1150).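 Further: score pools 667 nm emission and signal to noise measuring lysate protein binding.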 The note with it: COS7 hTOR1A mutant lysate, 635 nm fluorescence, higher = more signal.
Experiment [20] concerns Sonic hedgehog protein (Shh). Kind of experiment: Sonic hedgehog microarray binding compounds – biochemical, small-molecule microarray, 635/667 nm fluorescence, primary screen (AID 1151).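 Further: Shh protein binding to compounds spotted on small-molecule microarray slides; score combines spot fluorescence intensity with signal-to-noise across triplicate slides.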 To be noted: 635 nm fluorescence, higher = more signal.

Follistatin (Homo sapiens), sequence (P19883 whole entry, looked up): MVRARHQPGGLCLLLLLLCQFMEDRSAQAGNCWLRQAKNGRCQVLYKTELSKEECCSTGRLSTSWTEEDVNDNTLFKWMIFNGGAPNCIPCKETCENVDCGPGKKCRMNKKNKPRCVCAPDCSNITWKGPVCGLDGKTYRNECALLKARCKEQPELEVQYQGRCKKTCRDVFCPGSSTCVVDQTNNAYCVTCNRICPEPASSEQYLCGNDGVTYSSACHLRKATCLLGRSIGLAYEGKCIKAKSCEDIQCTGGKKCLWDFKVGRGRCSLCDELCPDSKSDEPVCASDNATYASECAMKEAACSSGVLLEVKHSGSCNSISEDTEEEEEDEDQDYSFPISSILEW
Streptavidin (Streptomyces avidinii), sequence (P22629 whole entry, looked up): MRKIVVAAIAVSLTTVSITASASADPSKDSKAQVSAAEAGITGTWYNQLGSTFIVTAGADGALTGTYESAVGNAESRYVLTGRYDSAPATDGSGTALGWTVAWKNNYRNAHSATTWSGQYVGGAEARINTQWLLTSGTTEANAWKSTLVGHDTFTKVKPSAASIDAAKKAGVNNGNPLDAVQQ
Focal adhesion kinase 1 (Homo sapiens), sequence (Q05397 whole entry, looked up): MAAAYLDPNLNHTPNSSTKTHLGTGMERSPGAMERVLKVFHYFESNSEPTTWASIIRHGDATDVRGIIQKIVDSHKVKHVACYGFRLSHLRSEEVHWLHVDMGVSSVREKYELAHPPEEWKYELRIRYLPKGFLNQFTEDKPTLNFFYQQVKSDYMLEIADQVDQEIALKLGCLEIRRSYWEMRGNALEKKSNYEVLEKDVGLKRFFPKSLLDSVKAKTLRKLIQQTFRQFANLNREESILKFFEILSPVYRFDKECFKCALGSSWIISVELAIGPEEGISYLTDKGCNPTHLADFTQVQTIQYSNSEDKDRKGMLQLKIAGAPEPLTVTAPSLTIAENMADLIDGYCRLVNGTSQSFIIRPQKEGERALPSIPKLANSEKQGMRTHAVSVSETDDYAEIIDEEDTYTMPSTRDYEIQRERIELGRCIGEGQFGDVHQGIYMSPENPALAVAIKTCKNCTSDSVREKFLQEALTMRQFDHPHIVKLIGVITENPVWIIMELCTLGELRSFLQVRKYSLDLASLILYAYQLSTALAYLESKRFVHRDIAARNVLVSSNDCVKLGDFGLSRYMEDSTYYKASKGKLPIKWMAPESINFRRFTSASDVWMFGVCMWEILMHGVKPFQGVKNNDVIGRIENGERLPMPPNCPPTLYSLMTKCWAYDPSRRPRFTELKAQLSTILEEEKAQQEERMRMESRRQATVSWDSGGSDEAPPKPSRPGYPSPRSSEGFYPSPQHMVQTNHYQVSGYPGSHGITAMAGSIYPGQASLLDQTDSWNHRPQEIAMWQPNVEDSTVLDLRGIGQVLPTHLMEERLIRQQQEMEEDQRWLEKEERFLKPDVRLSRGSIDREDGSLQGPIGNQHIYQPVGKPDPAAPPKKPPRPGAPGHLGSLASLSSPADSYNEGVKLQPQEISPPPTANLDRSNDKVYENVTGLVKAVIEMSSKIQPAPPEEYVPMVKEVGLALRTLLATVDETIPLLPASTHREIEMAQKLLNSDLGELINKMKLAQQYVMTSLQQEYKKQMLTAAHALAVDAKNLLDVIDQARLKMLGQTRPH

Consider `CCCC[C@@H]1CN2[C@H](c3ccc(Br)cc3)[C@@H](C)CC[C@H]2C(=O)O1`, for which the composite z-score was -0.408 and 2.44 in experiment [1]; -0.535 and -0.105 in [2]; -0.0211 and 0.0131 in [3]; -0.167 and 0.546 in experiment [4]; 0.0438 and -0.0845 in [5]; 0.186 and 0.0412 in experiment [6]. The composite z-score in [8] is -0.128 and 0.0556; in experiment [9], -0.22 and 0.313; in experiment [11], -0.134 and -0.107; in [16], -0.13 and 0.159; in experiment [17] it was -0.261 and -0.0531; in experiment [18], 0.0781 and 0.436. Moreover, the composite z-score in experiment [19] was 0.516 and -0.16; in experiment [20] it was 0.11 and 0.152. The z-score in experiment [7] was 0.5 and 0.647; in [10] it was -0.052 (inactive) and -1.79 (inactive); in experiment [12], -0.394 (inactive) and -0.261 (inactive); in [13], -0.379 (inactive) and -0.292 (inactive); in [14], -0.343 (inactive) and 0.285 (inactive); in experiment [15] it was 0.903 (inactive) and 0.466 (inactive).
In the case of `C[C@@H](c1ccccc1)N1C(=O)[C@H]2[C@H]3[C@H](O)[C@H](O)CC(=O)[C@@H]3CC[C@H]2C1=O`, the composite z-score came to 0.338 in [1]; 0.793 in experiment [2]; 0.866 in experiment [3]; 0.212 in [4]; 0.605 in experiment [5]; 1.08 in experiment [6]. In addition, the composite z-score in experiment [8] is 1.64; in experiment [9], 0.108; in [11], 0.314; in [16] it was 0.192; in experiment [17] it was -0.0791; in experiment [18], 0.712. Besides, the composite z-score in [19] turned out to be 0.113; in experiment [20], 1.04. Also, the z-score was 0.792 in experiment [7]; -1.87 (inactive) in [10]; -0.961 (inactive) in experiment [12]; 0.00582 (inactive) in experiment [13]; 1.25 (inactive) in experiment [14]; 0.488 (inactive) in experiment [15].
In the case of `CCOC(=O)C[C@H]1[C@H](OC(=O)c2ccccc2-c2ccccc2)[C@@H](NC(=O)Cc2ccc(OC)cc2)c2cc(OCCCO)ccc2N1C(=O)c1ccc2ccccc2n1`, the composite z-score was 0.206 and -0.185 in [1]; 0.24 and 0.622 in experiment [2]; -0.0875 and 0.194 in [3]; 0.524 and 0.464 in experiment [4]; 0.392 and 0.546 in [5]; 0.714 and 0.119 in experiment [6]. In addition, the composite z-score in experiment [8] was 0.0614 and 1.07; in [9], 0.172 and 0.238; in [11], 0.0561 and 0.261; in experiment [16], 0.241 and 0.27; in experiment [17], 0.0543 and 0.168; in experiment [18], 0.0122 and -0.0425. In addition, the composite z-score was 0.19 and 0.686 in experiment [19]; 0.207 and 0.3 in experiment [20]. The z-score in experiment [7] is 3.49 and 0.601; in [10], -0.391 (inactive) and -0.85 (inactive); in experiment [12], -0.319 (inactive) and 0.66 (inactive); in experiment [13] it was -0.568 (inactive); in experiment [14], 7.64 (inactive) and -1.13 (inactive); in experiment [15] it was -0.809 (inactive) and -0.751 (inactive).
For the compound `C=CCN(C(=O)C1N(c2c(Cl)cccc2CO)C(=O)C2C(C(=O)O)C3C=CC21O3)c1ccc(OC)cc1` (stereo not given), the composite z-score in experiment [1] was 0.0132 and -1.11; in [2], -0.52 and -1.47; in experiment [3], -0.542 and -1.13; in [4], -0.79 and -1.58; in experiment [5], -1.08 and -1.26; in experiment [6], -1.37 and -1.76. The composite z-score in experiment [8] was -2.14 and -2.24; in experiment [9] it was 0.174 and -1.28; in [11], -0.898 and -0.782; in [16], -1 and -1.55; in [17] it was -0.874 and -0.379; in experiment [18], -2.69 and -1.75. For the same compound, the composite z-score in experiment [19] was -1.94 and -1.61; in [20] it was -1.22 and -0.893. Moreover, the z-score in experiment [7] was -1.09 and 1.22; in [10], 1.4 (inactive) and -1.32 (inactive); in [12], -0.443 (inactive) and -0.172 (inactive); in experiment [13], -0.927 (inactive) and -0.513 (inactive); in experiment [14] it was -0.623 (inactive) and 0.0645 (inactive); in [15], -0.297 (inactive) and -0.684 (inactive).
